{"source": "the supplement of paper PMC10338343", "note": "± gives the standard deviation. Over roughly 6,600 sequences, “pre-steady-state target cleavage rate” has its median near 0.07; the highest 2% begin near 0.72. What follows is part of a selection rich in the highest values, with near analogues and random picks from the rest.", "data": [{"system": "MIWI (PIWIL1) piRISC loaded with Kctd7 piRNA (30 nt)", "assay": "pre-steady-state target cleavage rate (min^-1); MIWI and MILI are mouse PIWI proteins and EfPiwi is from a freshwater sponge; tags in brackets are library labels; higher = faster piRNA-guided slicing of the target", "conditions": "guide: Kctd7 piRNA 5'p-UGUUAAUCUCUCAGAGAAGGUGACAGUGAU; auxiliary factor: 500 nM mouse GTSF1", "procedure": "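Cleave-'n-Seq: a library of target RNAs (target site embedded in constant flanks, ACAGCATTCCGCGTTAGTGATATCCG... 5' flank; DNA-blocked outside the site) at 0.1 nM was incubated with 1 nM active mouse MILI or MIWI piRISC (synthetic 5'-monophosphorylated piRNA guide) with or without 500 nM mouse GTSF1 at 33 °C for 1 min to 16 h. Uncleaved targets were sequenced and normalised to non-target controls, and the pooled three trials were fitted to a burst-and-steady-state model to give the pre-steady-state cleavage rate (min^-1; k3 is constrained to at most 1e-4). Sequence is the target site only; target names encode pairing extent (gX:gY) and contiguous / 1-mismatch / 2-mismatch / bulge geometry. Fits with R² ≤ 0 are excluded.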", "values": [{"sequence": "UACACUGUCACCAUUCUCUGAGAGAUUAACA", "pre-steady-state target cleavage rate": "0.674 ± 0.035"}, {"sequence": "UACACUGUCACCUUGACUGAGAGAUUUUGA", "pre-steady-state target cleavage rate": "0.117 ± 0.039"}, {"sequence": "UAGACUGUCACGUUCUCUGAGUGAUUAACA", "pre-steady-state target cleavage rate": "0.00628 ± 0.0015"}, {"sequence": "AUCAGACUCACCUUCUCUGAGAGAUUAAGA", "pre-steady-state target cleavage rate": "0.159 ± 0.028"}, {"sequence": "UUCACUGUCUCGUUCUCUGAGAGAUUAACA", "pre-steady-state target cleavage rate": "0.631 ± 0.035"}, {"sequence": "UACUCUGUCACCUUCUCUGAGAGAUUUUGA", "pre-steady-state target cleavage rate": "0.0843 ± 0.017"}, {"sequence": "UACAGCUGUCACCUUCUCUGAGAGAUUAACA", "pre-steady-state target cleavage rate": "0.749 ± 0.036"}, {"sequence": "UAGUGUGUCACCUUCUCUGACUCAUUUUGA", "pre-steady-state target cleavage rate": "0.0047 ± 0.0045"}, {"sequence": "UUCACAGUCACCUUCUCUGAGAGAUUAACA", "pre-steady-state target cleavage rate": "0.656 ± 0.027"}, {"sequence": "UAGACAGUCACCAUCUCUGAGAGAUUAACA", "pre-steady-state target cleavage rate": "0.68 ± 0.042"}, {"sequence": "AUCACUGUCACCUUCUCUGAGAGAGUUAACA", "pre-steady-state target cleavage rate": "0.651 ± 0.088"}, {"sequence": "UAGUGUGUCAGCUUCUCUGAGAGAUUAAGA", "pre-steady-state target cleavage rate": "0.0938 ± 0.015"}, {"sequence": "UAGUCUGUCACCUUGUCUGAGAGAUUUACA", "pre-steady-state target cleavage rate": "0.25 ± 0.045"}, {"sequence": "AUCACUGUCAGCUUCUCUGAGAGAUUAACA", "pre-steady-state target cleavage rate": "0.802 ± 0.044"}, {"sequence": "UAGUGAGUCACGUUCUCAGAGAGAUUAACA", "pre-steady-state target cleavage rate": "0.171 ± 0.017"}, {"sequence": "UAGACUGUCACCAUCUCUGAGAGAUUAAGA", "pre-steady-state target cleavage rate": "0.112 ± 0.018"}, {"sequence": "AUCCACUGUCACCUUCUCUGAGAGAUUAACA", "pre-steady-state target cleavage rate": "0.712 ± 0.046"}, {"sequence": "UUCAUCUGUCACCUUCUCUGAGAGAUUAACA", "pre-steady-state target cleavage rate": "0.706 ± 0.03"}, {"sequence": "UUCAGACUCACCUUCUCUGAGAGAUUAACA", "pre-steady-state target cleavage rate": "0.472 ± 0.035"}, {"sequence": "UAGACUGUCAGCUUCUCUGAGAGAUUAUCA", "pre-steady-state target cleavage rate": "0.171 ± 0.024"}, {"sequence": "AACACUGUCACCUUCUCUGAGAGAUUAAGA", "pre-steady-state target cleavage rate": "0.189 ± 0.026"}, {"sequence": "UUCACUGUCACGUUCUCUCAGAGAUUAACA", "pre-steady-state target cleavage rate": "0.0729 ± 0.0078"}, {"sequence": "UUCUCUGUCACCUUCACUGAGAGAUUAACA", "pre-steady-state target cleavage rate": "0.392 ± 0.021"}, {"sequence": "UAGACUGUCAGCCUUCUCUGAGAGAUUAACA", "pre-steady-state target cleavage rate": "0.231 ± 0.024"}, {"sequence": "AACACAGUCACCUUCUCUGAGAGAUUAACA", "pre-steady-state target cleavage rate": "0.736 ± 0.032"}, {"sequence": "AUCACGUCACCUUCUCUGAGAGAUUAACA", "pre-steady-state target cleavage rate": "0.732 ± 0.041"}, {"sequence": "AUCACUGUCACCUUCUCUGAGAGAUUAACC [g2:g30:cont:t1C]", "pre-steady-state target cleavage rate": "0.387 ± 0.032"}, {"sequence": "UACACUUGUCACCUUCUCUGAGAGAUUAACA", "pre-steady-state target cleavage rate": "0.631 ± 0.088"}, {"sequence": "UAGUCUCACACCUUCUCUGAGAGAUUAUGA", "pre-steady-state target cleavage rate": "0.0207 ± 0.0066"}, {"sequence": "AUCACAGUCACGUUCUCUGAGAGAUUAACA", "pre-steady-state target cleavage rate": "0.737 ± 0.026"}, {"sequence": "UUCACUGUCACCUUCUCUGAGUAGAUUAACA", "pre-steady-state target cleavage rate": "0.0213 ± 0.0063"}, {"sequence": "AUUACUGUCACCUUCUCUGAGAGAUUAACA", "pre-steady-state target cleavage rate": "0.713 ± 0.032"}, {"sequence": "UUCACUGUUACCUUCUCUGAGAGAUUAACA", "pre-steady-state target cleavage rate": "0.342 ± 0.032"}, {"sequence": "UAGUCUGUCACCUUGCUCUGAGAGAUUAACA", "pre-steady-state target cleavage rate": "0.47 ± 0.081"}, {"sequence": "AUCACUGACACCAUCUCUGAGAGAUUAACA", "pre-steady-state target cleavage rate": "0.603 ± 0.037"}, {"sequence": "AUCACUCGUCACCUUCUCUGAGAGAUUAACA", "pre-steady-state target cleavage rate": "0.747 ± 0.043"}, {"sequence": "UACACUGUCACCAUCUCUGAGAGAUUAACA", "pre-steady-state target cleavage rate": "0.532 ± 0.044"}, {"sequence": "UAGUGACAGUGGAAGUCUGAGACAUAAACA", "pre-steady-state target cleavage rate": "< 0.0001"}, {"sequence": "UAGACAGUCACCUUCUCUGAGAGAUUAACA", "pre-steady-state target cleavage rate": "0.656 ± 0.033"}, {"sequence": "UAGUGACUCACCUUCUCAGAGAGAUAAACA", "pre-steady-state target cleavage rate": "0.027 ± 0.0057"}, {"sequence": "UACACUGUCACCUUCUCUGAGACAUUUUGA", "pre-steady-state target cleavage rate": "0.00497 ± 0.0047"}, {"sequence": "UUCACUGUCAGGUUCUCUGAGAGAUUAUGA", "pre-steady-state target cleavage rate": "0.0127 ± 0.003"}, {"sequence": "UAGUCUGUCACAUUCUCUGAGAGAUUAACA", "pre-steady-state target cleavage rate": "0.607 ± 0.03"}, {"sequence": "UAGUCUGUCACCUUCUCUGACAGAUUUACA", "pre-steady-state target cleavage rate": "0.0113 ± 0.0036"}, {"sequence": "UUGACUGUCACCUUCUCUGAGACAUUAACA", "pre-steady-state target cleavage rate": "0.0684 ± 0.0093"}, {"sequence": "AUCACUGUCACCUUCUCUGAGAGAUUAACA [g2:g30:cont:t1A]", "pre-steady-state target cleavage rate": "0.734 ± 0.035"}, {"sequence": "UAGACUGUCACCUCUCUCUGAGAGAUUAACA", "pre-steady-state target cleavage rate": "0.409 ± 0.044"}, {"sequence": "UUCACUGUCUCCUUCACUGAGAGAUUAACA", "pre-steady-state target cleavage rate": "0.393 ± 0.032"}, {"sequence": "UUCACUGCCACCUUCUCUGAGAGAUUAACA", "pre-steady-state target cleavage rate": "0.611 ± 0.023"}, {"sequence": "UUCACUGUCACCUUCUCUGAGGGAUUAACA", "pre-steady-state target cleavage rate": "0.51 ± 0.024"}, {"sequence": "ACACUGUCACCUUCUCUGAGAGAUUAACA", "pre-steady-state target cleavage rate": "0.772 ± 0.044"}, {"sequence": "UUCACUGUCAGCUUCUCUGAGAGAUUAACA", "pre-steady-state target cleavage rate": "0.723 ± 0.032"}, {"sequence": "UUCACUGUCACCUUCUCUGAGAGAUUAACA [g2:g29:cont:t1A]", "pre-steady-state target cleavage rate": "0.717 ± 0.03"}, {"sequence": "UACACUGUCACGUUCUCUGUGAGAUUAACA", "pre-steady-state target cleavage rate": "0.233 ± 0.014"}, {"sequence": "AUGCACUGUCACCUUCUCUGAGAGAUUAACA", "pre-steady-state target cleavage rate": "0.775 ± 0.056"}, {"sequence": "AUCACUGUCACCUUCUCUGAGAGUAUUUGA", "pre-steady-state target cleavage rate": "0.109 ± 0.034"}, {"sequence": "AUCACUGUCAACUUCUCUGAGAGAUUAACA", "pre-steady-state target cleavage rate": "0.793 ± 0.045"}, {"sequence": "UACACUGUUCACCUUCUCUGAGAGAUUAACA", "pre-steady-state target cleavage rate": "0.614 ± 0.025"}, {"sequence": "UAGUGACUCACCUUCUGUGAGAGAUUAAGA", "pre-steady-state target cleavage rate": "0.088 ± 0.02"}, {"sequence": "UAGUGACUCACCUUCUCUGAGAGAAUAAGA", "pre-steady-state target cleavage rate": "0.02 ± 0.0073"}, {"sequence": "UAGUCUGUCACCUUCGCUGAGAGAUUAACA", "pre-steady-state target cleavage rate": "0.416 ± 0.035"}, {"sequence": "UACACUGUCACCUUCUCUGAGAGAUUAACA [g2:g28:cont:t1A]", "pre-steady-state target cleavage rate": "0.563 ± 0.039"}, {"sequence": "UAGUGACACACCAUUCUCUGAGAGAUUAACA", "pre-steady-state target cleavage rate": "0.245 ± 0.022"}, {"sequence": "AUCUCUGUCACCUUCUCAGAGAGAUUAACA", "pre-steady-state target cleavage rate": "0.245 ± 0.024"}, {"sequence": "AUCUGUGUCACCUUCUCUGAGAGAUUAACA", "pre-steady-state target cleavage rate": "0.417 ± 0.025"}, {"sequence": "AUGACUGUCACCUUCUCUGUGAGAUUAACA", "pre-steady-state target cleavage rate": "0.278 ± 0.013"}, {"sequence": "UACACUGUCACCUUCUCUGAGAGAUAUUGA [g6:g28:cont:t1A]", "pre-steady-state target cleavage rate": "0.0488 ± 0.017"}, {"sequence": "UACCACUGUCACCUUCUCUGAGAGAUUAACA", "pre-steady-state target cleavage rate": "0.773 ± 0.044"}, {"sequence": "AAGACUGUCACCUUCUCUGAGAGAUUAACA", "pre-steady-state target cleavage rate": "0.786 ± 0.036"}, {"sequence": "UAGACUGUCACCUUGCUCUGAGAGAUUAACA", "pre-steady-state target cleavage rate": "0.358 ± 0.049"}, {"sequence": "UAGUGACACACCUUCUCUGAAAGAUUAACA", "pre-steady-state target cleavage rate": "0.384 ± 0.029"}, {"sequence": "UUCACUGUCAUCUUCUCUGAGAGAUUAACA", "pre-steady-state target cleavage rate": "0.596 ± 0.027"}, {"sequence": "UAGUCUGUCACCAUCUCUGAGAGAUUAACA", "pre-steady-state target cleavage rate": "0.667 ± 0.038"}, {"sequence": "UUCACUGUCAACCUUCUCUGAGAGAUUAACA", "pre-steady-state target cleavage rate": "0.271 ± 0.019"}, {"sequence": "AUCAACUGUCACCUUCUCUGAGAGAUUAACA", "pre-steady-state target cleavage rate": "0.737 ± 0.049"}]}]}
